In PubChem BioAssay one finds composite z-score and z-score data, which are given here for 13 compounds.

In experiment [1] the test system is Human papillomavirus type 1a protein E7 (residues 44-93). Briefly: small molecules binding HPV E7 44-93 – biochemical, small-molecule microarray, residues 44-93, 635 nm fluorescence, primary screen (AID 1108).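 Further: E7 fragment applied at 1 µg/mL in TBST for 1 h at 4 C; score combines spot fluorescence with its signal to noise ratio.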 The conditions noted are these: fluorescence 635 nm, higher = more signal.
Experiment [2] in a line: hepatitis C replication reporter changes, two-sided – Huh7 cells, luciferase reporter, HCV replication inhibitor project, primary screen (AID 1109).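 Further: huh7 hepatoma cells harbouring a luciferase neomycin HCV replicon reporter; luciferase luminescence as measure of HCV replicon replication; test concentration not given here.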 The conditions noted are these: Huh7 HCV replicon luciferase reporter, 48 h; higher = more signal.
Experiment [3] concerns the target Left-right determination factor 2 (Homo sapiens) (UniProt O00292). Nature of the experiment: small molecules binding LEFTY2 protein – biochemical, small-molecule microarray, 635 nm fluorescence scan, primary screen (AID 1110). To be noted: higher = more signal.
Experiment [4] deals with Calmodulin-1 (Homo sapiens) (UniProt P0DP23). Briefly: small molecules binding calmodulin-1 with EGTA – biochemical, small-molecule microarray, Cy5-labelled CALM1, profiling panel (AID 1111).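 Further: labelled calmodulin applied in Tris saline Tween buffer holding calcium plus EGTA and DTT.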 The conditions noted are these: Cy5-CALM1 binding fluorescence, higher = more signal.
Experiment [5] shares this target. Briefly: small molecules binding Ca-loaded calmodulin-1 – biochemical, small-molecule microarray, Cy5-labelled CALM1, plus calcium, artefact control for SMM control-protein annotation, profiling panel (AID 1112).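 Further: score merges spot fluorescence with signal to noise from triplicate slides.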 The conditions noted are these: Cy5-CALM1 binding fluorescence, higher = more signal.
The nature of experiment [6]: probe aWnt5a binding to arrayed compounds – biochemical, biotinylated probe, 635/667 nm fluorescence, primary screen (AID 1113).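 Further: score merges 667 nm fluorescence intensity with signal-to-noise per printed feature.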 The conditions noted are these: small-molecule microarray, higher = more signal.
Experiment [7] can be described thus: probe aShh binding to arrayed compounds – biochemical, biotinylated probe, 635/667 nm fluorescence, primary screen (AID 1114).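 Further: probe is biotin-labelled aShh protein from a stem cell growth factor screen; measures binding of labelled protein to compounds printed on the slide; score merges feature fluorescence at 667 nm with signal-to-noise.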 The conditions noted are these: small-molecule microarray, higher = more signal.
The nature of experiment [8]: probe aNog binding to arrayed compounds – biochemical, biotinylated probe, 635/667 nm fluorescence, primary screen (AID 1115).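 Further: probe is biotinylated aNog protein used at 0.15 µg/mL for 1 h at 4 C; z-score combines 667 nm fluorescence of each spot with its signal to noise.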 To be noted: small-molecule microarray, higher = more signal.
For experiment [9], the target named is Torsin-1A-interacting protein 1 (Homo sapiens) (UniProt Q5JTV8). Briefly: compound microarray binding of lysate hLAP1 – cell lysate, small-molecule microarray, COS7 lysate, 635/667 nm fluorescence, primary screen (AID 1116). The conditions noted are these: 635 nm fluorescence, higher = more signal.
The target in experiment [10] is Alpha-bungarotoxin (Bungarus multicinctus) (UniProt P60615). Nature of the experiment: compounds binding labelled alpha-BTX control protein – biochemical, small-molecule microarray, Alexa647 label, 635/667 nm fluorescence, artefact control for SMM control protein annotation, profiling panel (AID 1117). To be noted: alpha-BTX-A647 binding fluorescence, higher = more signal.
Sequence of Alpha-bungarotoxin (Bungarus multicinctus) (P60615 whole entry, looked up): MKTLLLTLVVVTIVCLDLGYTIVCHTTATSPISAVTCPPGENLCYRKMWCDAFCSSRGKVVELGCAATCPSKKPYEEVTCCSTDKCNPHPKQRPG

Sequence of Left-right determination factor 2 (Homo sapiens) (O00292 whole entry, looked up): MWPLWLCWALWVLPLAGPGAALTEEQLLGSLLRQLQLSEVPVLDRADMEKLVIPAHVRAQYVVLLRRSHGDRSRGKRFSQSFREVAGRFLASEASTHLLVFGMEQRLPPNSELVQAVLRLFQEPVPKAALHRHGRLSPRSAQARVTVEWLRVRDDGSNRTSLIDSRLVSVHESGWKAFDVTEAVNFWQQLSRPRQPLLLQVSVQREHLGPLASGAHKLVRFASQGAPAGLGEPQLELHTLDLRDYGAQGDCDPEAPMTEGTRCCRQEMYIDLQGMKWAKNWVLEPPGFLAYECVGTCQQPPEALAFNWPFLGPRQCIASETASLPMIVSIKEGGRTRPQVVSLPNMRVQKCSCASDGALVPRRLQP
Sequence of Torsin-1A-interacting protein 1 (Homo sapiens) (Q5JTV8 whole entry, looked up): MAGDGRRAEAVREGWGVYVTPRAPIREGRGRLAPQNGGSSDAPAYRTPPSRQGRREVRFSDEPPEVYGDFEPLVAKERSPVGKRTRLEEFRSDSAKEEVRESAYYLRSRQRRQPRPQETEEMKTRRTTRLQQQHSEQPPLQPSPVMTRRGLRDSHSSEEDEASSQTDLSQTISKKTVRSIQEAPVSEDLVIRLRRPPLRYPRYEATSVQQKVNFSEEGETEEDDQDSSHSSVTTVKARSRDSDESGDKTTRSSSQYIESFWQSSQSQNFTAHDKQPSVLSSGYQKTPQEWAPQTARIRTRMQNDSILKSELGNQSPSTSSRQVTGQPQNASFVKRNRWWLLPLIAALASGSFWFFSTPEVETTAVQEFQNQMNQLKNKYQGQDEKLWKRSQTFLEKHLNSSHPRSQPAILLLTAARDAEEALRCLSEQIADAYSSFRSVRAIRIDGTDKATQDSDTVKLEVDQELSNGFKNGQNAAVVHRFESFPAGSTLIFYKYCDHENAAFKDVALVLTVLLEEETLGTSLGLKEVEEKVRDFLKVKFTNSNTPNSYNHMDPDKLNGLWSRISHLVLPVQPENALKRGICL

For `O=C(NCC(F)(F)F)[C@@H]1c2ccccc2C(=O)N(Cc2cc(C(F)(F)F)cc(C(F)(F)F)c2)[C@H]1c1ccc(CO)cc1`, the composite z-score was 0.236 in experiment [1]; -0.244 in experiment [3]; -0.0722 in experiment [4]; 0.122 in [5]; 0.0377 in experiment [6]; -0.0035 in experiment [7]. For the same compound, the composite z-score was -0.103 in [8], 0.653 in experiment [9] and 0.0956 in experiment [10]. Moreover, the z-score in experiment [2] was -1.04.

In the case of `Cc1ccc(S[C@]2(C(=O)NC3CC3)CC(=O)N(C3Cc4ccccc4C3)[C@@H]2c2ccc(CO)cc2I)cc1`, the composite z-score is 0.451 in experiment [1]; -1.05 in experiment [3]; 2.09 in [4]; -0.628 in [5]; -0.0758 in experiment [6]; -0.375 in [7]. Further, the composite z-score in experiment [8] is 0.144; in [9], -0.623; in experiment [10], -0.0871. For the same compound, the z-score in experiment [2] was -2.14.

With `COc1ccc(CCNC(=O)[C@@]2(C)c3ccccc3C(=O)N(Cc3ccc(OC(F)(F)F)cc3)[C@H]2c2ccc(CO)cc2)cc1`, the composite z-score in [1] is 1.06; in experiment [3], 0.243; in experiment [4] it was -0.717; in [5], -0.944; in experiment [6] it was 0.0148; in experiment [7] it was 0.0181. Further, the composite z-score in experiment [8] is -0.737; in [9], 0.986; in [10], 1.04. This compound also returned a z-score in experiment [2] of -1.84.

Turning to `COC(=O)C(CC#Cc1ccc2c(c1)[C@]1(C(=O)N2)[C@H](C(=O)NC[C@H](O)c2ccccc2)[C@H]2C(=O)O[C@H](c3ccccc3)[C@H](c3ccccc3)N2[C@@H]1c1ccc(O)cc1)C(=O)OC`, the composite z-score in experiment [1] was -0.603; in experiment [3], -0.357; in experiment [4], -0.113; in experiment [5] it was -0.327; in experiment [6] it was -0.217; in [7], -0.138. The composite z-score in experiment [8] is -0.121; in experiment [9], -0.223; in experiment [10] it was -0.111. This compound displayed a z-score in experiment [2] of -1.7.

Consider `CCCCC(=C=CC[C@H](O)c1cccc(OCCO)c1)C[C@H](O)c1cc(Cl)cc(Cl)c1O`, for which the composite z-score in [1] is 1.39; in experiment [3], -0.0526; in [4], 0.154; in experiment [5], -0.484; in [6] it was -0.096; in experiment [7], -0.0626. The composite z-score was determined as 0.422 in [8], 0.839 in experiment [9] and 0.645 in experiment [10]. In experiment [2], this compound came in with a z-score of -1.59.

Regarding `COC(=O)c1ccc(OC)c(/C=C\CC(OC(=O)c2ccncc2)c2ccccc2)c1` (stereo not given), the composite z-score in experiment [1] was -0.734; in experiment [3], 0.684; in experiment [4] it was -1.05; in [5], 0.157; in experiment [6], -0.101; in experiment [7], -0.206. For the same compound, the values for the composite z-score in experiment [8], in experiment [9] and in experiment [10] were -0.183, 0.187 and 2.12, respectively. In addition, the z-score in experiment [2] is -1.91.

As to `O=C1N(Cc2ccccc2)c2ccccc2C[C@@]12N=C(c1ccc(OCCCO)cc1)O[C@H]2c1ccccc1`, the composite z-score in experiment [1] was 1.34; in experiment [3], -0.297; in experiment [4], 0.333; in [5], -0.458; in experiment [6] it was -0.103; in [7], 0.0948. For the same compound, the composite z-score in [8] was found to be 0.576; in experiment [9] it was 0.176; in [10] it was 0.849. Also, the z-score in experiment [2] is -3.11.

Take `CC(C)(C)OC(=O)CC[C@@]1(C(=O)N2CCOCC2)N=C(c2ccc(OCCCO)cc2)O[C@@H]1c1ccccc1CN=[N+]=[N-]`: the composite z-score is 1.46 in experiment [1]; 0.0254 in [3]; 2.04 in experiment [4]; 0.742 in experiment [5]; 0.281 in experiment [6]; 0.0875 in experiment [7]. Moreover, the composite z-score in experiment [8] was determined as 2.13; in experiment [9], 3.31; in [10], 0.986. The compound further showed a z-score in experiment [2] of 0.265.

Consider `C[C@]1(C(=O)NC2CC2)c2ccccc2C(=O)N(Cc2cc(F)cc(C(F)(F)F)c2)[C@H]1c1ccc(CO)cc1`, for which the composite z-score in [1] was 1.49; in [3] it was -1.59; in experiment [4] it was -0.448; in experiment [5], 0.0045; in experiment [6], -0.187; in experiment [7], -0.469. For the same compound, the composite z-score in [8] is -0.658; in experiment [9] it was -0.65; in experiment [10], -0.442. In experiment [2], this compound showed a z-score of -0.782.

`CC(=O)NCCCC[C@@H]1NC(=O)[C@H]2C[C@@H](C(=O)O)[C@@H](c3cccc(OCCO)c3)N2C1=O`: the composite z-score in experiment [1] is 1.11; in [3] it was 0.978; in experiment [4], 0.0626; in experiment [5], -0.767; in [6], 0.27; in [7] it was 0.588. The composite z-score in experiment [8] was found to be 1.51; in experiment [9], 1.53; in experiment [10] it was 1.49. In [2], this compound displayed a z-score of -1.14.

Regarding `COc1ccc([Si](C)(C)[C@H]2[C@H](CC(=O)N(CCO)Cc3ccccc3)O[C@@]3(C(=O)N(Cc4ccc(N5C(=O)c6cccc7cccc5c67)cc4)c4ccccc43)[C@@H]2C)cc1`, the composite z-score turned out to be 1.28 in experiment [1]; 0.544 in [3]; 0.605 in experiment [4]; 0.103 in [5]; 0.0495 in [6]; 0.19 in experiment [7]. Also, the composite z-score is 0.945 in experiment [8], 0.869 in [9] and 0.753 in [10]. In addition, the z-score in [2] was -3.78.

In the case of `COCCOC(=O)N1C(=O)[C@@]2(c3cc(C#CCC(C(=O)OC)C(=O)OC)ccc31)[C@H](C(=O)N1CCc3cc(OC)c(OC)cc3C1)[C@H]1C(=O)O[C@H](c3ccccc3)[C@H](c3ccccc3)N1[C@@H]2c1ccccc1OCCO`, the composite z-score in [1] is 1.36; in experiment [3], 1.07; in experiment [4] it was 0.965; in [5], -0.226; in experiment [6] it was -0.0125; in experiment [7] it was 1.57. Moreover, the composite z-score in experiment [8] is -0.512; in experiment [9], 1.03; in experiment [10] it was 0.774. The same compound returned a z-score in experiment [2] of -1.61.

As for `C=C(C(=O)CC[C@@H](OC(=O)c1cccnc1)c1cccc(OCCO)c1)C(C)C`, the composite z-score in [1] is -0.501; in experiment [3], 0.415; in [4] it was -0.323; in experiment [5] it was -1.4; in experiment [6], -0.0405; in experiment [7], -0.123. Further, the composite z-score in [8] was -0.0784; in experiment [9], 0.534; in experiment [10], 0.316. Also, the z-score in [2] was -2.12.
